Drawing on ChEMBL document CHEMBL1961873, “Compounds: GSK PKIS; Assays: Nanosyn kinase panel” (2012), this text covers inhibition for 12 compounds.

Molecules are shown by their SMILES. “And” between values parts separate entries of the source, which are not always exact repeats. Equal values may be shown once.

Experiment [1] deals with Epidermal growth factor receptor (Homo sapiens), P00533 [T790M]. Particulars: at 1 µM.
The subject of experiment [2] is Epidermal growth factor receptor (Homo sapiens), P00533 [L858R,T790M]. As to conditions: at 0.1 µM.
Experiment [3] shares this test system. Particulars: at 1 µM.
Experiment [4] addresses Ephrin type-A receptor 2 (Homo sapiens) (UniProt P29317). Particulars: at 0.1 µM.
For experiment [5] the target is unchanged. As to conditions: at 1 µM.
The target of experiment [6] is T1, Ephrin type-A receptor 3 (Homo sapiens) (UniProt P29320).
T1 sequence (whole entry): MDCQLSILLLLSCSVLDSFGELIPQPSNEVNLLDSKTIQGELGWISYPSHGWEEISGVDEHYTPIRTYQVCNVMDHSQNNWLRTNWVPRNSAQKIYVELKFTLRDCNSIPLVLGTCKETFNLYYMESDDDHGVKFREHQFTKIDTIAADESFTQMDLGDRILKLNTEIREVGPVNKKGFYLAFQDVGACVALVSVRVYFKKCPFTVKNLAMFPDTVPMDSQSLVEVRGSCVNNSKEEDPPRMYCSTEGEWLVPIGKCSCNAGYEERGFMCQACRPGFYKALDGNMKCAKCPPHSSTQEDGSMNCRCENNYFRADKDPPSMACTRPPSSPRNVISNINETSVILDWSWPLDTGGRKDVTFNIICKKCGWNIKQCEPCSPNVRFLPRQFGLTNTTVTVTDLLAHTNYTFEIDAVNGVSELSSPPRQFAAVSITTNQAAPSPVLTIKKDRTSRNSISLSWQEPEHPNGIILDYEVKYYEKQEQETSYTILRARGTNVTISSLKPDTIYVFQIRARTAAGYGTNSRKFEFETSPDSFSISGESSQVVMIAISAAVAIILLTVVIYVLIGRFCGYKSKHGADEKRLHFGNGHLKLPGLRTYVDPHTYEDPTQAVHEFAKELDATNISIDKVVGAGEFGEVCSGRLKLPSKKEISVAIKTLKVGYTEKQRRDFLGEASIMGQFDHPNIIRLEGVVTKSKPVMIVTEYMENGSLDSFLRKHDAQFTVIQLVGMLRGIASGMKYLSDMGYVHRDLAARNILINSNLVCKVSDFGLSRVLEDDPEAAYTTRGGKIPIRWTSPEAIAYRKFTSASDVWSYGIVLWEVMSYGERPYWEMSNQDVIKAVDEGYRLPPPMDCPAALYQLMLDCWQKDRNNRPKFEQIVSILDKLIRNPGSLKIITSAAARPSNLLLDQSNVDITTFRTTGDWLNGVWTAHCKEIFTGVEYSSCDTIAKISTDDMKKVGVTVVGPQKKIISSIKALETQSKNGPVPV
As to conditions: at 0.1 µM.

Experiment [7] concerns the target T1, Ephrin type-A receptor 3 (Homo sapiens). As to conditions: at 1 µM.
The target in experiment [8] is Ephrin type-A receptor 4 (Homo sapiens) (UniProt P54764). As to conditions: at 0.1 µM.
Experiment [9] has the same target. As to conditions: at 1 µM.
Experiment [10] deals with T2, Ephrin type-B receptor 2 (Homo sapiens) (UniProt P29323).
T2 sequence (whole entry): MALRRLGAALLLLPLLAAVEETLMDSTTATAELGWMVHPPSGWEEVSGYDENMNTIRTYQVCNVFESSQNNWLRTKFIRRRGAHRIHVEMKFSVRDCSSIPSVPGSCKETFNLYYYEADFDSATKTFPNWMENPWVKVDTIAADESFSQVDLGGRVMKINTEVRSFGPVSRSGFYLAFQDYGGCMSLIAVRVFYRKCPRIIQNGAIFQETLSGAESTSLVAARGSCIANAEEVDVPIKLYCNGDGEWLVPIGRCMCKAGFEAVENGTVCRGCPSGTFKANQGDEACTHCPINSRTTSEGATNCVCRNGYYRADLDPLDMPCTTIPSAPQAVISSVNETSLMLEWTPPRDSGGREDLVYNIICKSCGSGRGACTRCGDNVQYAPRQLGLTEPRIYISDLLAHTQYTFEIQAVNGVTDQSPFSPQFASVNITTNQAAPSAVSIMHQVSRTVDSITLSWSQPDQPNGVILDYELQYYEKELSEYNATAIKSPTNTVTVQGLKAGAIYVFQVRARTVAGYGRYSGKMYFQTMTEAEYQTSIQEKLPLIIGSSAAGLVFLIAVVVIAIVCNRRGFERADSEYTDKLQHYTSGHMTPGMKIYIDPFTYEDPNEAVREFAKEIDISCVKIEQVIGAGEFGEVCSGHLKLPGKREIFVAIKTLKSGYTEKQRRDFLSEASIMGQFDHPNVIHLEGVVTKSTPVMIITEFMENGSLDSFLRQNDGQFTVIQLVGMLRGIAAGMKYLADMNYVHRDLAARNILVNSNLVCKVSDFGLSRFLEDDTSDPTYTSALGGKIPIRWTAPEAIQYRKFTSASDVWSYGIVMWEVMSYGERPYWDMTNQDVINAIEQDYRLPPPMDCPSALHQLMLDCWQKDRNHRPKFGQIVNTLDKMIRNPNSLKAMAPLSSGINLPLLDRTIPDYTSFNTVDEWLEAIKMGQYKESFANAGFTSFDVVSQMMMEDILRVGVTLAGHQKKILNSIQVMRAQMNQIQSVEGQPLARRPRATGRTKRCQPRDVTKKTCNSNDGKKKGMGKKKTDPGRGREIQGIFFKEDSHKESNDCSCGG
As to conditions: at 0.1 µM.

Epidermal growth factor receptor (Homo sapiens), P00533 [L858R,T790M], sequence (P00533 whole entry T790M/L858R, looked up): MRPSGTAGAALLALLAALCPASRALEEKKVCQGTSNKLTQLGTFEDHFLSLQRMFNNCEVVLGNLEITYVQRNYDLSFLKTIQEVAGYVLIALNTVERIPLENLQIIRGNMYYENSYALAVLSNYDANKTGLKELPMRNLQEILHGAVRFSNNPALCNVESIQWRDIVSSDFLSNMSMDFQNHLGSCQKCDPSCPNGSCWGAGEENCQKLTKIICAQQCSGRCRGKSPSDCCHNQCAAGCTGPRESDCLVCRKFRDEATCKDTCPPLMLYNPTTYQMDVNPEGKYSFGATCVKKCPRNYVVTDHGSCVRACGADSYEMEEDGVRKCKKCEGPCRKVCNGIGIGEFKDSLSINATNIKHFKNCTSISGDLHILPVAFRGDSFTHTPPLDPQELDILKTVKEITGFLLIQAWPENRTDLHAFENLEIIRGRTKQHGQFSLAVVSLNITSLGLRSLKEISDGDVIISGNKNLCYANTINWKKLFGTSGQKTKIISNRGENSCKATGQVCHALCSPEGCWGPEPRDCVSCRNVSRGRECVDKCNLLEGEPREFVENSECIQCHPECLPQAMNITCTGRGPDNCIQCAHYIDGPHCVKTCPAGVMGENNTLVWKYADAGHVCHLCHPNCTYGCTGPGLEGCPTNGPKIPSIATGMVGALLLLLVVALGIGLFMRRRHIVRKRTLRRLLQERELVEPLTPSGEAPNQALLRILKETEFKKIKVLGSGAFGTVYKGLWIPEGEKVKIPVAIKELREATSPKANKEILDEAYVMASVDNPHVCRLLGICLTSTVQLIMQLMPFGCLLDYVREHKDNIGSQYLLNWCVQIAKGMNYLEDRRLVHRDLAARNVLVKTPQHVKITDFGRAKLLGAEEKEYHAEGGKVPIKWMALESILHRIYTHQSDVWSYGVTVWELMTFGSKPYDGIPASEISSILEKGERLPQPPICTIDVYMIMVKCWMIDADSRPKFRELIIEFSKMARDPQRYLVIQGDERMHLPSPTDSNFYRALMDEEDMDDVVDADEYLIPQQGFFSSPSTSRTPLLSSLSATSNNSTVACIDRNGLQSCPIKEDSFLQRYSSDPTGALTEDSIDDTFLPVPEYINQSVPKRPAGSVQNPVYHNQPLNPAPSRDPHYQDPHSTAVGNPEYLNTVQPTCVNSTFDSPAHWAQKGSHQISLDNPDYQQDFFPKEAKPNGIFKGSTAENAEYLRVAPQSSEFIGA
Epidermal growth factor receptor (Homo sapiens), P00533 [T790M], sequence (P00533 whole entry T790M): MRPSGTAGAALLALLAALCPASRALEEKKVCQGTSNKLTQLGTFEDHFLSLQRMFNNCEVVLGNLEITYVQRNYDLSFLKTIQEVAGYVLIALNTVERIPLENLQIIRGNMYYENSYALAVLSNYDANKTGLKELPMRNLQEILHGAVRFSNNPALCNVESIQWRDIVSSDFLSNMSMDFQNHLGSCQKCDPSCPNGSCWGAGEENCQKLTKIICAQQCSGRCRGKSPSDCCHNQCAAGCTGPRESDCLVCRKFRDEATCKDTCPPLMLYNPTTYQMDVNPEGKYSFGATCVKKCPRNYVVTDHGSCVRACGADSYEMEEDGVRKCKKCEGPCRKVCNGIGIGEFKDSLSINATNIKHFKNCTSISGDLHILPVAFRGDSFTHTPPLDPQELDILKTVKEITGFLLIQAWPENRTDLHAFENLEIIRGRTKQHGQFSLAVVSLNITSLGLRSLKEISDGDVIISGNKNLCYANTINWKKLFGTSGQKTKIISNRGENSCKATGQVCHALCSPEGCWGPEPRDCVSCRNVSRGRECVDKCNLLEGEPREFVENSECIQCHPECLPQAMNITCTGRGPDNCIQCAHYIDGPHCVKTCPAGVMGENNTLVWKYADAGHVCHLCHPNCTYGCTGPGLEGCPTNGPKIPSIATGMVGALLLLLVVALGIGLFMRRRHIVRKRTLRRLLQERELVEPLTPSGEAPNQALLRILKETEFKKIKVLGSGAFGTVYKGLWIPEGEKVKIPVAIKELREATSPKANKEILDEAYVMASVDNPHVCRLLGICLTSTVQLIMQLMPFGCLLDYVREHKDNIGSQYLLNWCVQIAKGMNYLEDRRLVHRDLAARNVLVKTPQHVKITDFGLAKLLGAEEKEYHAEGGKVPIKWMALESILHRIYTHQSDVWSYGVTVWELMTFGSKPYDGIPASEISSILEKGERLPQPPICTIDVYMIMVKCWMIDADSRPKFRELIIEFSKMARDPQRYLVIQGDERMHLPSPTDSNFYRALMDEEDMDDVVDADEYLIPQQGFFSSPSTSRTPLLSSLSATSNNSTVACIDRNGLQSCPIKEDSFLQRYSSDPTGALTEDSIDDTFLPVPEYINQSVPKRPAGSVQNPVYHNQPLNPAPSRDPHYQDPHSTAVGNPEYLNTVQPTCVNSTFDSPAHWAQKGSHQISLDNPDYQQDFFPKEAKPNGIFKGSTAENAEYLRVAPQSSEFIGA
Ephrin type-A receptor 2 (Homo sapiens), sequence (P29317 whole entry): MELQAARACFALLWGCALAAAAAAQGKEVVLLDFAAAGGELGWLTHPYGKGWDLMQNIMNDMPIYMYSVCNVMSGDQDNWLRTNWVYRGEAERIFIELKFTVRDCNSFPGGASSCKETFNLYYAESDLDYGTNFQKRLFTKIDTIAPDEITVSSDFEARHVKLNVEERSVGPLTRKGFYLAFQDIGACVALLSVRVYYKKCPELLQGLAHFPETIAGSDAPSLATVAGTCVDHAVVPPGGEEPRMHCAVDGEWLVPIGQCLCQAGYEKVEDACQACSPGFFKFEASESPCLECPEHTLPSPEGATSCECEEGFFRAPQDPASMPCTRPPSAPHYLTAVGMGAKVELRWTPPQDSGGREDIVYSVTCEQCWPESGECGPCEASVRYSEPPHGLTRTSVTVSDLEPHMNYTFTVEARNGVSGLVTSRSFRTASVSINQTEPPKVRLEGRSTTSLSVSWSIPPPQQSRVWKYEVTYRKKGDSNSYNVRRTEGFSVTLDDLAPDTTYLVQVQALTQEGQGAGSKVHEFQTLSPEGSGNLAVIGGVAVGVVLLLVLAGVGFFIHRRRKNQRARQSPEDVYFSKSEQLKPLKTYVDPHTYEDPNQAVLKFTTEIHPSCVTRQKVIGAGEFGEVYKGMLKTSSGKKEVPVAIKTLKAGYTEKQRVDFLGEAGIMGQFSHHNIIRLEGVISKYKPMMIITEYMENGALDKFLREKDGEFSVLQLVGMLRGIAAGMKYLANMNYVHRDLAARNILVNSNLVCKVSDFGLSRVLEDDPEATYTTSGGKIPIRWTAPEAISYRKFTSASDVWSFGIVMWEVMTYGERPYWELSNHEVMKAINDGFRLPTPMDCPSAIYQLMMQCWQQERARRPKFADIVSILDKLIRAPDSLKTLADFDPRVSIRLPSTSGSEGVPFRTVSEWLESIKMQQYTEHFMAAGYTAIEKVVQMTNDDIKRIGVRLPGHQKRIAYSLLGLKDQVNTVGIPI
Ephrin type-A receptor 4 (Homo sapiens), sequence (P54764 whole entry): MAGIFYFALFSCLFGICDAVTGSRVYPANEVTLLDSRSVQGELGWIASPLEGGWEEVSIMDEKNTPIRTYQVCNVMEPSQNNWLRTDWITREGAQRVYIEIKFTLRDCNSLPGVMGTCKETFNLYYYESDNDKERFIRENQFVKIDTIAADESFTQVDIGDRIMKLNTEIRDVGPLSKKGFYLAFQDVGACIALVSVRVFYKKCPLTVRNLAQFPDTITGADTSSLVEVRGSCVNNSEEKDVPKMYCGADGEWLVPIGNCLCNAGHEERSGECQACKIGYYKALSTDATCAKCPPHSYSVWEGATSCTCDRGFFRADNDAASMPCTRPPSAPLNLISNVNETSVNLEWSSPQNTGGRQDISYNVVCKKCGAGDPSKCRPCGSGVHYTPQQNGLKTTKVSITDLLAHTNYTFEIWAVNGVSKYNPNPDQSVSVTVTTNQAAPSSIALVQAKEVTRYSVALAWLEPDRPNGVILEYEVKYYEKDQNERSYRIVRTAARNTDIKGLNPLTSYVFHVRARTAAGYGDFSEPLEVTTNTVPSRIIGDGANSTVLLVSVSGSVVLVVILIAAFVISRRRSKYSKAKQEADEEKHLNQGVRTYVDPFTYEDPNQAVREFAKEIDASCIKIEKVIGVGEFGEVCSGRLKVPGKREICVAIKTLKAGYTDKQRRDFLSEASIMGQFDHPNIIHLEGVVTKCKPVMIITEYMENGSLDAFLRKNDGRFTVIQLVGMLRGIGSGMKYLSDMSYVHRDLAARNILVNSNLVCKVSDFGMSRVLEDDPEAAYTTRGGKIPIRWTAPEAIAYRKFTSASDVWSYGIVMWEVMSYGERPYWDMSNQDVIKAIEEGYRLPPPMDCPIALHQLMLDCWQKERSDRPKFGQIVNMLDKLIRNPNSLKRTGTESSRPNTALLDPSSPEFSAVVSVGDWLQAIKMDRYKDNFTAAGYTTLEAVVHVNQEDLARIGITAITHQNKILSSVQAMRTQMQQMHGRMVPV

In general, inhibition refers to the relative decrease from the control value, in per cent. As to `COC(=O)Nc1nc2cc(Oc3ccc(NC(=O)Nc4ccccc4)cc3)ccc2[nH]1`, the inhibition in experiment [1] was 2.64%; in [2] it was -2.44%; in experiment [3], 2.14%; in [4], 2.42%; in experiment [5], 3.37%; in [6], 4.93%. The inhibition in experiment [7] is 1.33%; in experiment [8], 8.86%; in experiment [9] it was 11.2%; in experiment [10], 5.01%.

For the compound `CN1CCN(Cc2ccc(-c3cc4ncnc(Nc5ccc(OCc6cccc(F)c6)c(Cl)c5)c4s3)o2)CC1`, the inhibition is -2.36% and 1.48% in [4]; -2.73% and 2.15% in [5]; 2.75% and 5.84% in [6]; 2.47% and 3.64% in experiment [7]; 4.95% and 10.4% in [8]; 6.16% and 11.9% in experiment [9]. Besides, the inhibition in experiment [10] is 5.13% and 6.55%.

As for `CNC(=O)c1sc(-n2cnc3cc(OC)c(OC)cc32)cc1OCc1ccccc1C(F)(F)F`, the inhibition in [1] worked out at 0.02%; in [2] it was 0.49%; in experiment [3] it was 1.43%; in experiment [4], 2.6%; in experiment [5], 2.61%; in experiment [6], 3.26%. Besides, the inhibition is 7.45% in experiment [7], 7.55% in experiment [8], 13.2% in experiment [9] and 5.44% in [10].

As to `N#Cc1ccc2c(-c3ccnc(NC4CC4)n3)c(-c3ccc(F)cc3)nn2c1`, the inhibition in experiment [1] was 2.72%; in experiment [2] it was 1.77%; in experiment [3], 2.17%; in [4] it was -2.09%; in experiment [5], -0.16%; in experiment [6], 1.29%. Further, the inhibition in experiment [7] worked out at 4.31%; in experiment [8], 5.96%; in [9], 15.6%; in experiment [10], 8.8%.

In the case of `CC1(C)CC(n2cnc(-c3ccc(F)cc3)c2-c2ccnc(N)n2)CC(C)(C)N1`, the inhibition was -1.34% in experiment [1]; 2.59% in experiment [2]; 1.85% in experiment [3]; -2.86% in experiment [4]; -2.93% in experiment [5]; -0.75% in experiment [6]. Moreover, the inhibition in [7] is -0.11%; in experiment [8], 0.35%; in experiment [9] it was -1.89%; in [10], 0.78%.

For the compound `Nc1nonc1-c1nc2cnccc2n1C1CC1`, the inhibition in experiment [1] is 0.41% and 1.8%; in experiment [2] it was 0.14% and 3.74%; in [3], 5.5% and 7.11%; in experiment [4] it was 1.3% and -6.99%; in experiment [5], 0.04% and -7.28%; in experiment [6], 3.71% and -1.91%. In addition, the inhibition is 3.7% and -1.81% in experiment [7]; 6.99% and 5.79% in [8]; 5.96% and 2.69% in experiment [9]; 10.5% and 2.91% in experiment [10].

On to `Nc1ncnc2occ(-c3ccc(NC(=O)Nc4cc(C(F)(F)F)ccc4F)cc3)c12`, for which the inhibition in [1] was -0.24% and 0.54%; in experiment [2], 0.74% and 1.93%; in [3], 0.23% and -1.52%; in experiment [4] it was 22.4% and 1.32%; in experiment [5], 80.5% and 57%; in experiment [7], 43.8% and 25.2%. Moreover, the inhibition is 77.2% and 77.9% in experiment [9]; 55.4% and 55.7% in experiment [10].

In the case of `CS(=O)(=O)CCNCc1ccc(-c2ccc3ncnc(Nc4ccc(OCc5ccccc5)cc4)c3c2)o1`, the inhibition amounted to 12.4% in [1]; 0.12% in experiment [2]; 4.35% in experiment [3]; 1.77% in experiment [4]; 1.18% in [5]; 5.21% in [6]. Besides, the inhibition in experiment [7] stood at 5.62%; in [8], 9.98%; in experiment [9], 11.5%; in [10] it was 6.07%.

In the case of `O=C(O[C@H]1CN[C@H](C#Cc2cc3ncnc(Nc4ccc5c(cnn5Cc5ccccc5)c4)c3s2)C1)N1CCOCC1`, the inhibition is 9.06% in [1]; -5.39% in [2]; -1.26% in experiment [3]; -1.74% in [4]; -2.68% in experiment [5]; -0.31% in [6]. Also, the inhibition was 0.9% in experiment [7], -0.59% in experiment [8], 1.79% in experiment [9] and -3.66% in experiment [10].

As for `NS(=O)(=O)c1cccc(N/C=C2\C(=O)Nc3ccccc32)c1`, the inhibition amounted to 1.35% in experiment [1]; 2.94% in [2]; 5.43% in [3]; 0.86% in experiment [4]; 1.68% in experiment [5]; 3.01% in [6]. Besides, the inhibition in [7] was 3.78%; in experiment [8] it was 7.61%; in [9], 3.9%; in [10], 9.06%.

Regarding `COc1cc(N2CCN(C(C)C)CC2)ccc1Nc1nc(Nc2cccc3ncccc23)c2cc[nH]c2n1`, the inhibition in experiment [1] was 10.3%; in [2], 1.03%; in experiment [3] it was 35.2%; in experiment [4] it was -1.62%; in experiment [5] it was -2.47%; in [6], 0.15%. Moreover, the inhibition in experiment [7] amounted to 3.49%; in [8] it was 0.21%; in experiment [9], 0.38%; in experiment [10] it was 5.06%.

For `COc1ccc2ncn(-c3cc(O[C@H](C)c4ccccc4C(F)(F)F)c(C(N)=O)s3)c2c1`, the inhibition in [1] is -1.39%; in experiment [2], -1.39%; in experiment [3] it was -0.48%; in experiment [4], -3.1%; in [5] it was -4.03%; in experiment [6], 0.39%. Moreover, the inhibition came out at 2.63% in [7], 0.27% in experiment [8], 0.47% in experiment [9] and 1.25% in experiment [10].
